# Active and inactive are the calls of the source.
# Columns and labels:
# [1] = A549 cell viability effects, profiling panel, calcein-AM fluorescence, 48 h, basal (AID 1162); conditions: higher = more signal
# [2] = adipocyte viability effects, profiling panel, cell-based, 3T3-L1 adipocytes, calcein-AM fluorescence, 48 h, basal (AID 1163); conditions: 3T3-L1 adipocytes viability, higher = more signal
# [3] = HepG2 cell viability effects, profiling panel, calcein-AM fluorescence, 48 h, basal (AID 1164); conditions: higher = more signal
# [4] = MM1S cell viability effects, profiling panel, calcein-AM fluorescence, 48 h, basal (AID 1165); conditions: higher = more signal;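 further: viability of MM1S multiple myeloma cells under basal unstimulated conditions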
# [5] = basal RPMI8226 viability, no added stimulus, profiling panel, cell-based, calcein-AM fluorescence, 48 h, PK04 Diversity Set (AID 1166); conditions: RPMI8226 myeloma viability, higher = more signal;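 further: cells grown under basal conditions without added stimulus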
# [6] = basal HepG2 mitochondrial membrane potential changes, profiling panel, cell-based, JC-1 fluorescence, 24 h, 100 nL compound (AID 1167); conditions: higher = more signal
# [7] = basal 3T3-L1 adipocyte mitochondrial potential changes, profiling panel, cell-based, JC-1 fluorescence, 3T3-L1 adipocytes, 24 h, 100 nL compound (AID 1168); conditions: JC-1 mitochondrial fluorescence, higher = more signal, called active from +8 up or from −8 down
# [8] = basal RPMI8226 mitochondrial membrane potential changes, profiling panel, cell-based, JC-1 fluorescence, 24 h, 100 nL compound (AID 1169); conditions: RPMI8226 myeloma, JC-1 mitochondrial potential fluorescence, higher = more signal
# [9] = basal MM1S mitochondrial membrane potential changes, profiling panel, cell-based, JC-1 fluorescence, 24 h, 100 nL compound (AID 1170); conditions: higher = more signal
# [10] = A549 lung cancer cell viability effects, profiling panel, resazurin fluorescence, 24 h, PK04 Diversity Set (AID 1171); conditions: higher = more signal, called active from +8 up or from −8 down
# Further: test concentration not given here.
Structure (SMILES),z-score [1],z-score [2],z-score [3],z-score [4],z-score [5],z-score [6],z-score [7],z-score [8],z-score [9],z-score [10]
CO[C@H]1COC(=O)CCC[C@H](C)[C@H](OC)COC(=O)CC=C[C@@H]1C,1.11,-0.14,0.481,-0.469,-0.351,-0.101,-1.7 (inactive),0.226,-0.982,0.285 (inactive)
O=C1[C@H]2CCn3c(=O)n(Cc4cc5c(cc4Cl)OCO5)c(=O)n3[C@H]2[C@H](O)[C@@H]2O[C@H]12,0.173,-0.124,-0.0111,-1.72,-0.518,0.039,-0.275 (inactive),0.177,-0.744,-0.963 (inactive)
CCCNC(=O)OC[C@H]1O[C@H](CCON=C[C@@H](C)[C@H](OCc2ccccc2)C(C)C)C=C[C@@H]1Oc1ccc(OC)cc1,0.544,-0.0223,1.72,0.0415,-0.0657,0.479,0.024 (inactive),0.499,-0.627,0.743 (inactive)
CC(CCN1CCc2nc(-c3ccccc3)c(-c3ccccc3)cc2C1)=NO[C@@H](C)c1cc(-c2c(C)cc(C)cc2C)no1,-0.826,0.998,0.321,-0.494,-1.25,2.47,-1.15 (inactive),-0.535,-1.62,0.235 (inactive)
CON=C[C@@H](OC)[C@H](C)C=CCC(=O)OC,-0.0933,-0.105,0.262,0.253,0.205,-0.34,-1.2 (inactive),0.673,0.856,0.213 (inactive)
CC(C)(C)N1C(=O)[C@H]2[C@H]3[C@H](O)[C@H](O)CC(=NNC(=O)OCc4ccccc4)[C@@H]3CC[C@H]2C1=O,0.193,-0.166,-0.289,0.0671,0.489,-0.813,-0.323 (inactive),-0.368,-0.368,-0.548 (inactive)
COc1ccc(COC(=O)NN=C2C[C@@H](O)[C@@H](O)[C@@H]3[C@@H]4C(=O)N(C[C@@H]5CCCO5)C(=O)[C@@H]4CC[C@H]23)cc1,0.0369,-0.0792,-0.592,0.634,-0.107,-0.402,-1.22 (inactive),-0.148,-1.02,-0.0101 (inactive)
CCN1C(=O)[C@H]2[C@H]3[C@H](O)[C@H](O)CC(=NOC[C@@H](O)[C@H]4O[C@@H]5OC(C)(C)O[C@@H]5[C@H]4O)[C@@H]3CC[C@H]2C1=O,0.725,-0.532,0.282,0.388,0.12,0.0654,0.141 (inactive),0.71,-0.481,-0.794 (inactive)
C[C@@H]1CC[C@H]2C(=O)O[C@@H](COc3ccc(C(C)(C)C)cc3)CN2[C@H]1c1ccc(Br)cc1,0.255,-0.076,0.0944,-1.26,-0.794,-1.31,-1.16 (inactive),-0.16,0.455,1.71 (inactive)
CC(=O)OC[C@H]1O[C@H](C#CCCc2ccccc2)C=C[C@@H]1OC(C)=O,0.233,0.292,-0.207,-3.49,-2.48,-0.972,-0.282 (inactive),-0.353,-1.11,-0.182 (inactive)
CC(CCN1CCc2nc(-c3ccccc3)c(-c3ccccc3)cc2C1)=NO[C@H](C)c1cn([C@H](CO)Cc2ccccc2)nn1,0.75,0.23,0.603,-1.31,0.163,2.57,-1.49 (inactive),1.02,0.428,-0.167 (inactive)
CC(=O)OC[C@H]1O[C@H](CC=NOCC[C@@H]2C=C[C@H](OC(C)=O)[C@@H](COC(C)=O)O2)C=C[C@@H]1OC(C)=O,-0.542,-0.282,-0.441,0.0077,-0.786,-0.314,-0.267 (inactive),0.503,0.394,0.125 (inactive)
CCOC(=O)[C@H](Cc1ccccc1)NC(=O)CCC1CC(OC(=O)NCc2ccc3c(c2)OCO3)CC2(CCCC(COC(=O)NCCc3ccc(Cl)cc3)O2)O1 (stereo not given in full),1.81,0.71,0.622,-0.845,-0.167,0.783,0.361 (inactive),-0.162,-1.27,-0.455 (inactive)
CCCCOC(OCCCC)C(O)CSc1ccc2ccccc2c1 (stereo not given),-1.28,-0.809,0.0428,-2.77,-1.04,-0.36,-0.239 (inactive),0.591,-0.285,-0.911 (inactive)
COC(=O)[C@@H]1CC[C@H](C)[C@@H](c2ccc(Br)cc2)N1C[C@H](O)CN=[N+]=[N-],0.128,0.878,-0.671,0.572,-0.878,-0.0153,-0.416 (inactive),-0.443,0.75,-0.624 (inactive)
COC(=O)[C@H](C)NC(=O)CCC1CC(OC(=O)NCc2ccc3c(c2)OCO3)CC2(CCCC(COC(=O)NCCCN3CCCC3=O)O2)O1 (stereo not given in full),-0.516,-0.232,-1.09,-0.375,-0.322,-0.815,-0.019 (inactive),-0.838,0.224,0.468 (inactive)

Structure (SMILES),z-score [1],z-score [2],z-score [3],z-score [4],z-score [5],z-score [6],z-score [7],z-score [8],z-score [9],z-score [10]
COC(=O)CC=C[C@@H](C)[C@@H](C=NOC(C)CN1CCCCc2nc(C)c(C)cc21)NS(=O)(=O)c1ccc(C)cc1 (stereo not given in full),-0.366,0.61,0.0477,0.0238,-0.141,-0.246,-0.442 (inactive),-1.02,-0.0131,-0.204 (inactive)
C=CC[C@@H]1C=C[C@H](ON=C(C)CCN2CCCc3nc(C)c(C)cc32)[C@@H](CO)O1,0.226,-0.0137,0.0526,-2.03,-1.06,-0.276,0.0489 (inactive),-0.989,-0.455,-0.246 (inactive)
COc1ccc(OC[C@@H](CO)OC)cc1,0.677,0.363,0.647,0.124,-0.342,-0.15,-0.321 (inactive),0.104,0.674,-0.551 (inactive)
CON(C)C(=O)c1nnc2c(n1)[nH]c1ccccc12,-0.681,0.764,0.429,-0.342,-0.0375,-0.88,0.471 (inactive),-0.886,0.0753,0.447 (inactive)
CON=C(C)CCC(=O)OC[C@H]1O[C@H](C#Cc2ccccc2)C=C[C@@H]1Oc1ccc(C)cc1,-0.631,0.0995,-3.1,-2.99,-3.96,-0.712,-0.73 (inactive),-0.5,-0.373,0.216 (inactive)
CON=C(C)CCN1CCCc2nc(C)c(C)cc21,0.604,0.542,0.926,-1.56,-0.0679,0.791,-0.195 (inactive),0.538,0.11,0.161 (inactive)
OC[C@H]1O[C@H](C#Cc2ccccc2)C=C[C@@H]1O,-0.259,0.0466,0.457,-3.41,-1.26,0.552,-0.397 (inactive),0.607,-0.673,-0.852 (inactive)
CO[C@@H]1COC(=O)[C@@H]2CCCN2C(=O)[C@@H](C)COC(=O)CCC[C@H]1C,-0.0294,-0.0132,0.586,-0.407,0.498,-0.189,-2.2 (inactive),-0.0065,-1.2,-1.07 (inactive)
CCN1C(=O)[C@H]2[C@H]3[C@H](O)[C@H](O)CC(=NOCC[C@@H]4C=C[C@H](OC(C)=O)[C@@H](COC(C)=O)O4)[C@@H]3CC[C@H]2C1=O,1.03,-0.286,-0.296,0.0566,-0.727,-0.301,-0.132 (inactive),0.572,-0.306,-0.774 (inactive)
Cc1ccc(C(C)C)n1C(=O)OC(C)(C)C,1.88,0.0856,0.577,0.547,0.228,-0.503,0.499 (inactive),0.68,0.196,-1.47 (inactive)
C[C@H]1CC[C@@H](C(=O)O)N[C@@H]1c1cccc(N2CCCC2=O)c1,0.594,-0.115,0.652,0.149,-1.12,1.66,0.574 (inactive),0.468,-0.436,0.0065 (inactive)
CCN1C(=O)[C@H]2[C@H]3[C@H](O)[C@H](O)CC(=NO[C@@H]4O[C@H](CO)[C@@H](O)[C@H](O)[C@H]4O)[C@H]3CC[C@H]2C1=O,0.212,-0.158,0.298,-0.0327,-0.982,-0.68,-1.21 (inactive),0.0397,0.652,0.14 (inactive)
C[C@H]1CC[C@@H](C(=O)O)N[C@@H]1c1ccc(C#Cc2ccccc2)cc1,-2.1,0.196,-2.28,-3.57,-3.49,-3.46,-0.272 (inactive),-0.92,-1.59,-0.522 (inactive)
CCN1C(C)=C(C(=O)OC)[C@@H](c2ccccc2)N2C(=O)[C@](O)(C(=O)OC)CC(C(C)=O)=C12,0.836,-0.697,0.634,0.339,0.791,0.93,0.935 (inactive),0.138,0.146,-0.256 (inactive)
CC(CCC(=O)OC[C@H]1O[C@H](C#Cc2ccccc2)C=C[C@@H]1Oc1ccc(C)cc1)=NO[C@@H](C)c1cc(-c2c(C)cc(C)cc2C)no1,-0.355,0.777,-0.338,-0.0941,-2.61,1.78,-0.495 (inactive),0.621,0.114,-0.366 (inactive)
CC(C)(C)N1C(=O)[C@H]2[C@H]3[C@H](O)[C@H](O)CC(=NNC(=O)OCc4ccccc4)[C@H]3CC[C@H]2C1=O,-1.13,1.11,-0.516,-0.269,-0.934,-0.639,-1.49 (inactive),-0.411,-0.823,0.321 (inactive)

# Reference: PubChem BioAssay
